Sampled rows, rich in hits. Any-hit rate of the full collection: about 2.6%.
A3G deaminase – APOBEC3G DNA deaminase inhibitors, primary screen, biochemical, fluorescence, single-stranded DNA substrate, uHTS; AID 493012, 2011; inhibition, % at 20 µM; 330,000 tested, 0.28% active; DNA dC->dU-editing enzyme APOBEC-3G (Homo sapiens), Q9HC16; recombinant A3G, ssDNA deamination FAM/TAMRA fluorescence;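 active = inhibition of at least 40% at 20 µM, with no more than 30% in the related APOBEC3A deaminase screen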;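 note: plate controls were DMSO wells with A3G for no effect and wells lacking A3G enzyme for full effect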
APOBEC3A inh – APOBEC3A ssDNA deaminase inhibitors, primary screen, selectivity assay for APOBEC3G inhibitor project, biochemical, FAM/TAMRA oligo cleavage fluorescence | 330,000 tested, 0.41% active | recombinant A3A, FAM/TAMRA ssDNA deamination fluorescence | inhibition, % at 20 µM;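 active = at least 40% inhibition at 20 µM here, with at most 30% in a related deaminase screen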;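 note: plate controls were A3A with DMSO for no effect and wells lacking A3A enzyme for full effect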
PHOSPHO1 block – PubChem AID 1565; Phosphoethanolamine/phosphocholine phosphatase (Homo sapiens), Q8TCT1; recombinant PHOSPHO1, absorbance phosphatase assay; inhibition, % at 13.3 µM; 290,000 tested, 1.1% active; in the data active = inhibition above about 60%
eIF4H FP inh – human eIF4H binding inhibitors, primary screen, translation initiation inhibitor project, biochemical, uHTS, fluorescence polarization. Eukaryotic translation initiation factor 4H (Homo sapiens), Q15056. eIF4H fluorescence polarization binding assay. inhibition, % at 35 µM. 290,000 tested, 0.94% active;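 note: calls also rest on retests at 20 µM and on dose response follow-up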
PABP polyA inh – PABP poly(A) RNA binding inhibitors, primary screen, biochemical, fluorescence polarization, uHTS; 290,000 tested, 1% active; calls only at 35 µM; Polyadenylate-binding protein 1 (Homo sapiens), P11940;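 note: calls also rest on retests at 20 µM and on dose response follow-up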
PABP1 MLLE inh – inhibitors of PABP1 MLLE–PAM2 peptide binding, primary screen, biochemical, fluorescence polarization, FITC-PAM2, GST-MLLE; AID 588489, 2011; inhibition, % at 20 µM; Polyadenylate-binding protein 1 (Homo sapiens), P11940; 360,000 tested, 0.36% active; in the data active = inhibition above about 35%, passing the limit was not always enough;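 note: plate controls were DMSO wells with GST-MLLE for no effect and wells lacking GST-MLLE protein for full effect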
Starred values were filed as active, the others as inactive; i = inactive; · = no result shown; + = active, no number. Unless noted, the rule behind the calls is not given here.

SMILES | A3G deaminase | APOBEC3A inh | PHOSPHO1 block | eIF4H FP inh | PABP polyA inh | PABP1 MLLE inh
O=C(NC(=S)Nc1cccc2c(O)cccc12)c1ccccc1[N+](=O)[O-] | 12 | 0 | 21 | 75* | + | 17
Cc1ccc(/C=C2/SC(=S)N(C3CCCCC3)C2=O)o1 | 1 | 2 | 17 | 5 | i | -22
O=C1NC(=S)S/C1=C1\Sc2ccccc2N1CCCS(=O)(=O)O | -4 | -1 | 72* | 6 | i | 27
NNC(=O)C1COc2cc3ccccc3cc2O1 (stereo unspecified) | 0 | 61* | 14 | -8 | i | -1
Cc1cc(NC(=O)CSc2nnc(-c3ccc(Br)o3)n2Cc2ccccc2)no1 | -3 | 0 | 66* | -5 | i | -95
O=C(O)C1C2CCC(C2)C1C(=O)N1CCCC1 (stereo unspecified) | -5 | -6 | · | -6 | i | -8
COC(=O)c1ccccc1NC(=O)c1noc2c1CCCC2 | -2 | 3 | 11 | -13 | i | 5
CCOc1ccc2nc(SC3CC(=O)N(c4ccc(C)cc4)C3=O)sc2c1 (stereo unspecified) | -6 | -7 | 84* | -2 | i | -20
CC(C)c1nc2c([nH]1)c(=O)n(C)c(=O)n2C | -3 | 7 | 34 | 54* | i | 1
Nc1c(NCc2ccccc2F)c(=O)[nH]c(=O)n1Cc1ccccc1 | -6 | -10 | -20 | 51* | + | 1
O=C(COc1ccccc1)N/N=C/c1ccc([N+](=O)[O-])o1 | -5 | 1 | -6 | 51* | + | 6
Cc1[nH]c2ccccc2c1N=Nc1ccc(F)cc1 | -8 | 0 | -39 | -2 | i | -4
COc1cc(C(=O)NC2=NCCS2)cc(OC)c1OC | 3 | 3 | 17 | -6 | i | 3
C=CCc1cccc(C=Nc2cc(Br)ccc2O)c1O | -4 | -4 | 1 | 78* | i | 2
N#CC1=C(N)C2=CCCC[C@H]2[C@H](c2ccccc2)C1(C#N)C#N | -7 | -3 | 2 | 89* | + | 6
CCc1nnc(NC(=O)CSc2ccc(-c3ccco3)nn2)s1 | 13 | 24 | 72* | 95* | + | -3
COc1cccc(N2CCN(S(=O)(=O)c3ccc4c(c3)NC(=O)C(C)C(=O)N4)CC2)c1 (stereo unspecified) | 36 | 0 | -1 | 4 | i | -10
CCN=C1S/C(=C\c2ccc(-c3cccc(C(=O)O)c3)o2)C(=O)N1CC | -2 | 6 | 42 | 64* | i | 9
O=C1OCC2OC(O)C(O)C(O)C2OC(=O)c2cc(O)c(O)c(O)c2-c2c(O)c(O)c3oc(=O)c4c(c(O)c(O)c5oc(=O)c2c3c54)-c2c1cc(O)c(O)c2O (stereo unspecified) | · | · | 31 | 83* | + | ·
CC(=O)NCCN=C(C)c1sc2ccccc2c1O | 1 | 2 | 6 | 0 | i | 35*
CC(=O)N1CCc2cc(S(=O)(=O)NC(C(=O)N3CCN(c4ccccc4F)CC3)C(C)C)ccc21 (stereo unspecified) | 4 | 4 | · | · | · | -9
O=C(O)C1OC(Oc2c(-c3ccc(O)c(O)c3)oc3cc(O)cc(O)c3c2=O)C(O)C(O)C1O (stereo unspecified) | 5 | 9 | 6 | 76* | + | ·
O=[N+]([O-])c1ccccc1S(=O)(=O)NC1CCCC1 | 3 | 8 | 40 | 6 | i | 15
CCOC(=O)N1CCN(C(=O)c2ccc3c(=O)n(Cc4ccc(Cl)cc4)c(=S)[nH]c3c2)CC1 | -2 | 6 | 35 | 0 | i | -70
Cc1cc(Oc2ccc(=O)n(C)n2)nc(=S)[nH]1 | -6 | -2 | 32 | 4 | i | ·
NNC(=O)c1sccc1OCc1ccc(Cl)cc1 | -5 | -1 | -4 | -10 | i | -3
